target: PUM1 PUF domain R5-RYS (Homo sapiens, UniProt Q14671 828-1176, C1007R;R1008Y;Q1011S); experiment: yeast three-hybrid, YBZ-1, SC-Leu-His + 0.5 mM 3-AT, 4 days; settings: tags: N-Gal4 AD-HA kept; label: inside an RPR1-promoter hybrid RNA with tandem MS2 sites; ssRNA
How it was run: (§1)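 A centromeric plasmid in strain YBZ-1 co-expressed Pumilio-1 PUF domain libraries, randomized at the three base-contacting residues of each repeat, with matching RNA elements; the strain carries a LexA–MS2 coat fusion and a HIS3 reporter. After four days on SC-Leu (input) or SC-Leu-His + 0.5 mM 3-AT (selection), the repeat regions were PCR-amplified and Illumina-sequenced. The interaction score is the log change in variant frequency from input to selection, using log2 and a pseudocount of 1 where absent.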

PUM1 PUF domain R5-RYS, sequence (Q14671 828-1176 C1007R/R1008Y/Q1011S): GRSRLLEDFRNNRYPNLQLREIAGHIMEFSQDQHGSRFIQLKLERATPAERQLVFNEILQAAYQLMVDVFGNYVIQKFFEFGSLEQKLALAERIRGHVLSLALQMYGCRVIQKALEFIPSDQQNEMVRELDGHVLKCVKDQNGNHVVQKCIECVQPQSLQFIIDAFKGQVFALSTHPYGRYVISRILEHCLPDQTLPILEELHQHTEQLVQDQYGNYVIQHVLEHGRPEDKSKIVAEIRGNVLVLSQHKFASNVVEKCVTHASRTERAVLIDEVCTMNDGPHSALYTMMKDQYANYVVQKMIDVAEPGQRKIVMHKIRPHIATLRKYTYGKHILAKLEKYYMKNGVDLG

Row | Sequence | binding signal
1 | GGCUAGAACUAGUGGAUCCCCCGGCGCCCGGCGGCUCGAGCCCGGGUAAGUGUAAAUAGUCUGCAUGCCGCCGGGCGCCAUGCCUGCAGGUCGACUCUAGAAAACAUG | 3.42 log2 enrichment (interaction score)
2 | GGCUAGAACUAGUGGAUCCCCCGGCGCCCGGCGGCUCGAGCCCGGGUAAGUGUUAAUAGUCUGCAUGCCGCCGGGCGCCAUGCCUGCAGGUCGACUCUAGAAAACAUG | 3.23 log2 enrichment (interaction score)
3 | GGCUAGAACUAGUGGAUCCCCCGGCGCCCGGCGGCUCGAGCCCGGGUAAGUGUCAAUAGUCUGCAUGCCGCCGGGCGCCAUGCCUGCAGGUCGACUCUAGAAAACAUG | 5.4 log2 enrichment (interaction score)

target: PUM1 PUF domain R4-SPA (Homo sapiens, UniProt Q14671 828-1176, N971S;H972P;Q975A); experiment: as above; settings: tags: N-Gal4 AD-HA kept; label: inside an RPR1-promoter hybrid RNA with tandem MS2 sites; ssRNA
How it was run: as §1

PUM1 PUF domain R4-SPA, sequence (Q14671 828-1176 N971S/H972P/Q975A): as the sequence (Q14671 828-1176 C1007R/R1008Y/Q1011S) above, with N144S, H145P, Q148A, R180C, Y181R, S184Q counted along it

Row | Sequence | binding signal
4 | GGCUAGAACUAGUGGAUCCCCCGGCGCCCGGCGGCUCGAGCCCGGGUAAGUGUAAAUAGUCUGCAUGCCGCCGGGCGCCAUGCCUGCAGGUCGACUCUAGAAAACAUG | 3.03 log2 enrichment (interaction score)
5 | GGCUAGAACUAGUGGAUCCCCCGGCGCCCGGCGGCUCGAGCCCGGGUAAGUGUACAUAGUCUGCAUGCCGCCGGGCGCCAUGCCUGCAGGUCGACUCUAGAAAACAUG | 1.59 log2 enrichment (interaction score)
6 | GGCUAGAACUAGUGGAUCCCCCGGCGCCCGGCGGCUCGAGCCCGGGUAAGUGUAUAUAGUCUGCAUGCCGCCGGGCGCCAUGCCUGCAGGUCGACUCUAGAAAACAUG | 3.25 log2 enrichment (interaction score)

target: PUM1 PUF domain R5-RFL (Homo sapiens, UniProt Q14671 828-1176, C1007R;R1008F;Q1011L); experiment: as above; settings: tags: N-Gal4 AD-HA kept; label: inside an RPR1-promoter hybrid RNA with tandem MS2 sites; ssRNA
How it was run: as §1

PUM1 PUF domain R5-RFL, sequence (Q14671 828-1176 C1007R/R1008F/Q1011L): as the sequence (Q14671 828-1176 C1007R/R1008Y/Q1011S) above, with Y181F, S184L counted along it

Row | Sequence | binding signal
7 | GGCUAGAACUAGUGGAUCCCCCGGCGCCCGGCGGCUCGAGCCCGGGUAAGUGUAAAUAGUCUGCAUGCCGCCGGGCGCCAUGCCUGCAGGUCGACUCUAGAAAACAUG | 3.51 log2 enrichment (interaction score)
8 | GGCUAGAACUAGUGGAUCCCCCGGCGCCCGGCGGCUCGAGCCCGGGUAAGUGUUAAUAGUCUGCAUGCCGCCGGGCGCCAUGCCUGCAGGUCGACUCUAGAAAACAUG | 4.97 log2 enrichment (interaction score)
9 | GGCUAGAACUAGUGGAUCCCCCGGCGCCCGGCGGCUCGAGCCCGGGUAAGUGUCAAUAGUCUGCAUGCCGCCGGGCGCCAUGCCUGCAGGUCGACUCUAGAAAACAUG | 4.06 log2 enrichment (interaction score)

target: PUM1 PUF domain R5-RAQ (Homo sapiens, UniProt Q14671 828-1176, C1007R;R1008A); experiment: as above; settings: tags: N-Gal4 AD-HA kept; label: inside an RPR1-promoter hybrid RNA with tandem MS2 sites; ssRNA
How it was run: as §1

PUM1 PUF domain R5-RAQ, sequence (Q14671 828-1176 C1007R/R1008A): as the sequence (Q14671 828-1176 C1007R/R1008Y/Q1011S) above, with Y181A, S184Q counted along it

Row | Sequence | binding signal
10 | GGCUAGAACUAGUGGAUCCCCCGGCGCCCGGCGGCUCGAGCCCGGGUAAGUGUAAAUAGUCUGCAUGCCGCCGGGCGCCAUGCCUGCAGGUCGACUCUAGAAAACAUG | 1.44 log2 enrichment (interaction score)
11 | GGCUAGAACUAGUGGAUCCCCCGGCGCCCGGCGGCUCGAGCCCGGGUAAGUGUUAAUAGUCUGCAUGCCGCCGGGCGCCAUGCCUGCAGGUCGACUCUAGAAAACAUG | 4.06 log2 enrichment (interaction score)
12 | GGCUAGAACUAGUGGAUCCCCCGGCGCCCGGCGGCUCGAGCCCGGGUAAGUGUCAAUAGUCUGCAUGCCGCCGGGCGCCAUGCCUGCAGGUCGACUCUAGAAAACAUG | 4.49 log2 enrichment (interaction score)

target: PUM1 PUF domain R3-FYG (Homo sapiens, UniProt Q14671 828-1176, C935F;R936Y;Q939G); experiment: as above; settings: tags: N-Gal4 AD-HA kept; label: inside an RPR1-promoter hybrid RNA with tandem MS2 sites; ssRNA
How it was run: as §1

PUM1 PUF domain R3-FYG, sequence (Q14671 828-1176 C935F/R936Y/Q939G): as the sequence (Q14671 828-1176 C1007R/R1008Y/Q1011S) above, with C108F, R109Y, Q112G, R180C, Y181R, S184Q counted along it

Row | Sequence | binding signal
13 | GGCUAGAACUAGUGGAUCCCCCGGCGCCCGGCGGCUCGAGCCCGGGUAAGUGUAAAUAGUCUGCAUGCCGCCGGGCGCCAUGCCUGCAGGUCGACUCUAGAAAACAUG | 4.62 log2 enrichment (interaction score)
14 | GGCUAGAACUAGUGGAUCCCCCGGCGCCCGGCGGCUCGAGCCCGGGUAAGUGUAAUUAGUCUGCAUGCCGCCGGGCGCCAUGCCUGCAGGUCGACUCUAGAAAACAUG | 5.45 log2 enrichment (interaction score)
15 | GGCUAGAACUAGUGGAUCCCCCGGCGCCCGGCGGCUCGAGCCCGGGUAAGUGUAAGUAGUCUGCAUGCCGCCGGGCGCCAUGCCUGCAGGUCGACUCUAGAAAACAUG | 7.3 log2 enrichment (interaction score)
